Compound activity (PubChem)
KB-3-1 tox: qHTS assay for MDR1-selective chemotherapeutics: Primary screen using the parental adenocarcinoma cell KB-3-1 | 1.4% of 400,000 active | KB-3-1 viability, CellTiter-Glo ATP luminescence, 72 h | Potency, µM (highest dose often 46.1 µM), hits mostly cytotoxic; note: % is set by controls: 0 for no effect and ±100 for the full control effect; nearly all actives have a fitted effect of over 60% in size
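Cells are dispensed, compounds pinned in, plates held at 37 °C for 72 h, then CellTiter-Glo is added and luminescence read after 10 minutes. Cell line: parental KB-3-1 in phenol-red-free DMEM, 10% FBS.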
KB-V1 cytotox: qHTS assay for MDR1-selective chemotherapeutics: Primary screen using the drug-selected MDR subline cells KB-V1 | KB-V1 MDR cells viability, CellTiter-Glo, 72 h | Potency, µM (top dose mostly 46.1 µM), hits mostly cytotoxic | 3.4% of 400,000 active | AID 1347076, 2019; note: % is set by controls: 0 for no effect and ±100 for the full control effect; nearly all actives have a fitted effect of over 60% in size
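KB-V1 MDR subline cells in DMEM (phenol-red free, 10% FBS) exposed to compounds in qHTS concentration series for 72 h at 37 degrees C. Viability read by CellTiter-Glo luminescence; concentration-effect curves fitted after normalization and correction.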
SW480 rereplic: A quantitative high throughput screen for small molecules that induce DNA re-replication in SW480 colon adenocarcinoma cells | SW480 DNA re-replication, Hoechst DNA content imaging, 48 h | Potency, µM (titrated, usually from 46.1 µM), for the others: top-dose re-replication activation, actives largely listed as activators | 1.8% of 340,000 active | AID 624297, 2012; note: % of control where 0% means no effect; nearly all actives have a fitted effect of over 55% in size
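Image-based read-out: total Hoechst fluorescence of nuclei (405 nm excitation, 500-530 nm emission), with hits raising the fraction of high-intensity nuclei. SW480 colon cells incubated 48 hr with compounds at 37 C.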
ELG1 DNA repair: qHTS screen for small molecules that inhibit ELG1-dependent DNA repair in human embryonic kidney (HEK293T) cells expressing luciferase-tagged ELG1; HEK293T ELG1-luciferase reporter, luminescence, 16 h; DNA damage induced by 5-fluorouridine; 2.3% of 330,000 active; AID 504467, 2011; Potency, µM (highest dose often 46.1 µM), inactives show at the top dose activity change, negative = inhibition, usual class: inhibitors; note: % is set by controls: 0 for no effect and ±100 for the full control effect; nearly all actives have a fitted effect of over 55% in size
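Quantitative HTS, concentration-response format. 2,000 cells/well co-treated with 5-fluorouridine and compound, 16 hr in 5% CO2 at 37 °C; ONE-Glo luminescence read after 30 min.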
MCF10A rerep: A quantitative high throughput screen for small molecules that induce DNA re-replication in MCF 10a normal breast cells; MCF 10A DNA re-replication, Hoechst nuclear intensity, 48 h; Potency, µM (doses to about 46.1 µM), without a hit: at the top dose activity, positive = re-replication, most hits filed as activators; 2.9% of 350,000 active; note: % of control where 0% means no effect; nearly all actives have a fitted effect of over 50% in size
An asterisk follows results filed as active; i = inactive; ? = inconclusive; . = no result given. The list is not random: actives were taken first. Their share in the collection is about 8.1%. Calls come from the whole dose curve; as a rule, active = well fitted curve in the direction sought with a large enough effect; inconclusive = small, poorly fitted or top-dose-only effect, or another doubt; inactive = no such curve, though single readings can be large; an effect the other way counts as inactive or inconclusive. Potency is the fitted concentration of half-maximal effect.

SMILES | KB-3-1 tox | KB-V1 cytotox | SW480 rereplic | ELG1 DNA repair | MCF10A rerep
CCc1ccccc1NC(=O)CN(C)C(=O)CSc1nnc(Nc2cccc(C)c2C)s1 | i | 18µM* | -4% | ? | 15%
O=C1N/C(=N/N=C/c2ccccc2O)SC1Cc1ccc(F)cc1 (stereo not given) | ? | ? | ? | ? | 28%
Cc1ccc(Cl)cc1N1CCN(C(=O)c2ccc(NS(=O)(=O)c3c(C)noc3C)cc2)CC1 | i | i | ? | ? | 15µM*
Cc1cccc(-c2nnc(SCc3ccc(C#N)cc3)n2Cc2ccco2)c1 | i | ? | 0% | -14% | ?
CCCNC(=O)c1ccc(N2CCC3(CC2)CC(c2ccccc2)=NO3)c(NC(=O)Cc2ccc(F)cc2)c1 | i | i | 10% | 21µM* | 1%
Cc1ccc2nc(SCC(=O)Nc3cc([N+](=O)[O-])ccc3F)[nH]c2c1 | i | 21µM* | -3% | ? | ?
CCCC1(CCC)NC(=O)N(CC(=O)N2CCc3ccccc32)C1=O | i | 16µM* | 0% | 5% | -1%
O=[N+]([O-])c1ccc(N2CCNCC2)cc1Sc1nc2ccccc2[nH]1 | ? | i | 16µM* | 18% | 4%
Cc1ccc(C)c(S(=O)(=O)N2CCCCC2CCNC(=O)C(=O)NCc2ccccc2)c1 (stereo not given) | 26µM* | ? | ? | ? | ?
COc1ccc(-c2noc(CN(C)S(=O)(=O)c3c(C)cc(C)cc3C)n2)cc1OC | i | ? | . | . | .
COc1ccc(S(=O)(=O)Nc2ccc3c(c2)C(=O)N([C@H](C)CO)C[C@H](C)[C@@H](CN(C)C(=O)Nc2ccc(C(F)(F)F)cc2)OCCCC[C@H](C)O3)cc1 | ? | i | . | . | .
CSCCC(=O)N1CCCC(N2CCN(c3cccc(C(F)(F)F)c3)CC2)C1 (stereo not given) | i | i | 8% | -12% | -1%
CC(=O)Nc1nc2nc(-c3ccccc3)cc(-c3ccccc3)n2n1 | i | i | -5% | -26% | 5%
O=S(=O)(Nc1ccc(-c2nc3cccnc3s2)cc1)c1ccccc1F | i | i | 23µM* | ? | ?
CCOc1ccc(-n2c(SCC(=O)Nc3cc(C)on3)nc3c(c2=O)SCC3)cc1 | i | i | -2% | 8% | 7%
Cc1ccc2cc3cc(C(=O)NCc4ccco4)oc3nc2c1 | 3.5µM* | i | -4% | 4% | 17%
S=C(NN=Cc1ccccn1)N(Cc1ccccn1)Cc1ccccn1 | 6.5µM* | ? | 5.8µM* | . | 13µM*
CCCN(CCC)CCNC(=O)c1nn(C)c2c1CS(=O)(=O)c1ccccc1-2 | i | i | . | . | .
O=C1CC(C(=O)Nc2cc(Cl)ccc2Cl)n2ncnc2N1 (stereo not given) | i | i | -11% | 8% | 1%
O=C(CSc1nnc(-c2ccco2)n1Cc1ccccc1)NCc1ccccc1 | i | i | -4% | 21µM* | 6%
CCCOc1ccc(NC(=O)CC2C(=O)N(CC)C(=S)N2Cc2cccs2)cc1 (stereo not given) | ? | 15µM* | 17% | -8% | 8%
Oc1ccccc1Nc1nc(NCC2CCCO2)c2ccccc2n1 (stereo not given) | ? | 16µM* | 0% | ? | ?
CN(Cc1ccccc1)C(=O)c1ccc(NC(=O)Cc2cccc([N+](=O)[O-])c2)cc1 | i | i | 2% | 0% | 6%
O=C(NCCc1csc(-c2ccc(F)cc2)n1)c1c(F)cccc1Cl | i | i | . | . | .
COc1cnc(-c2ccccn2)nc1Oc1ccc(Cl)cc1 | i | ? | 10µM* | ? | ?
SMILES | KB-3-1 tox | KB-V1 cytotox | SW480 rereplic | ELG1 DNA repair | MCF10A rerep
NC(=O)c1cccc(-c2ccnc3c2CC(C(=O)NCCC(F)(F)F)O3)c1 (stereo not given) | i | i | . | . | .
CC(=O)c1ccc(N2CCN(C(=O)CCCc3nc4ccccc4s3)CC2)cc1 | i | i | -4% | ? | 18µM*
CCn1c(=O)c(C(C)=O)nc2ccccc21 | i | i | -5% | 10% | -14%
COc1ccc2nc(C)cc(NCc3cccc(C(F)(F)F)c3)c2c1 | i | ? | 23µM* | -13% | 21µM*
CCCCCc1c(-c2ccc(F)cc2F)ncn1CCc1ccccc1OC | ? | 13µM* | . | . | .
Cc1cccc(CS(=O)(=O)c2ncc(Cl)c(C(=O)NCc3ccccc3)n2)c1 | i | i | ? | ? | 13µM*
CC(C)[C@@H]1Cc2[nH][nH]c(=O)c2[C@H](C)O1 | i | ? | . | . | .
Cc1cc(N2CCOCC2)c(F)cc1C(=O)c1ccccc1 | i | 18µM* | -7% | -16% | 4%
C[N+](C)(C)c1ccc(/C=C/c2ccnc3ccccc23)cc1 | 18µM* | ? | . | . | .
Cc1ccc(C(=O)NNC(=O)C2CCN(c3ncccn3)CC2)cc1 | ? | i | -18% | 1% | 4%
CCN(CC)CCn1c(NC(=O)c2ccc(C(F)(F)F)cc2)nc2ccccc21 | i | i | 1% | ? | 21µM*
Cc1cccc(C)c1OCC(=O)N/N=C/c1ccc2c(c1)OCO2 | ? | 5.2µM* | ? | -4% | 5.8µM*
Cc1cc(C)c2c(N)c(C(=O)Nc3ccccc3F)sc2n1 | i | i | 5% | ? | 29µM*
Cc1cccc(NC(=O)/C(C#N)=C/c2ccc(Cl)cc2)n1 | i | i | 2% | 5% | 23%
CN(CC(=O)Nc1ccccc1Br)C(=O)c1n[nH]c2ccccc12 | i | i | 7% | -15% | 22%
